Most compounds without a hit are left out; they make up all but 27% or so of the library.
CYP2C9 act: activators of human CYP2C9; P11712; activation factor at 5 µM; AID 1024; recombinant CYP2C9, luciferin-H conversion, luminescence; hits give high values; factor 1 = untreated enzyme, 0 = blocked; hit rate 1.4% among 96,000;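 active = activation factor of 2 or more for CYP2C9 at a 5 µM dose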
CYP2C9 inh: blocks human cytochrome P450 2C9. CYP2C9 Supersomes, luciferin-H conversion, luminescence. P11712. AID 777. hit rate 20% among 96,000. inhibition, % at 5 µM;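 active = blocking of liver enzyme CYP2C9 beyond about 50% at 5 µM, limit read from the data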
sEH activator: activators of human soluble epoxide hydrolase. purified human sEH enzymatic activity, activator screen. P34913. hit rate 0.04% among 91,000. activation, % at 2 µM; in the data active = activation above about 37%
Target sequence (P34913 whole entry, looked up): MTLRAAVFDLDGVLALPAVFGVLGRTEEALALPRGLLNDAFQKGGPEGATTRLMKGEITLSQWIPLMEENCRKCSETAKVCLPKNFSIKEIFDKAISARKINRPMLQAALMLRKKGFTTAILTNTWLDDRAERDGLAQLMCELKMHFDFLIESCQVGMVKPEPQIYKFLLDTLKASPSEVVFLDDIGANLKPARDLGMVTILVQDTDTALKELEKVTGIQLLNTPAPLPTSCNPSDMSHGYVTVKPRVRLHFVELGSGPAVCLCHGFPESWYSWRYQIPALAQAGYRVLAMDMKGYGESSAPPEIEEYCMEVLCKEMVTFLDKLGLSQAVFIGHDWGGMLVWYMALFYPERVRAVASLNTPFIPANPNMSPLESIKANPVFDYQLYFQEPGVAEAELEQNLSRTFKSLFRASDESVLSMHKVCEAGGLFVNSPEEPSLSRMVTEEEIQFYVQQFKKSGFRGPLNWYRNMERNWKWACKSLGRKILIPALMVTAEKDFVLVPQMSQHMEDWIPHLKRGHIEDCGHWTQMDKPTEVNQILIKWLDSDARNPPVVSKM
CYP2C19 activ: cytochrome P450 2C19 (human) activation | P33261 | recombinant CYP2C19, luciferin-H EGE luminescence; hits give high values; 0 = fully inhibited enzyme, 1 = untreated enzyme | activation factor at 5 µM | 96,000 tested, under 10 active | AID 1025;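 active = activation factor of at least 2 at 5 µM in the primary screen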
sEH inh: soluble epoxide hydrolase (human) inhibition. P34913. recombinant human sEH enzymatic activity assay. AID 707. inhibition, % at 2 µM. hit rate 0.34% among 91,000; in the data active = inhibition above about 80%
CYP2C19 inhib: human CYP2C19 inhibition. P33261. CYP2C19 Supersomes, luciferin-H EGE luminescence, 30 min. inhibition, % at 5 µM. hit rate 21% among 96,000;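 active = CYP2C19 inhibition above a set limit at 5 µM in the primary screen, cut at about 50% in these data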
Hits are given with their value; . = inactive; / = no result given.

SMILES	CYP2C9 act	CYP2C9 inh	sEH activator	CYP2C19 activ	sEH inh	CYP2C19 inhib
CCn1c(COc2ccccc2C)nnc1SCC(=O)N1CCN(c2ccccc2)CC1	.	.	.	.	.	.
COc1ccc(N(CC(=O)Nc2ccc(C)cn2)S(=O)(=O)c2c(C)noc2C)cc1	.	70	/	.	/	73
CCN(CC)C(=O)CSc1nc(N)c2c3c(sc2n1)CC(C)CC3 (configuration not stated)	.	54	.	.	.	56
CC(C)(C)c1ccc(C(=O)N/N=C/c2cccc(Cl)c2)cc1	.	.	.	.	.	76
O=C(CCn1c(=O)sc2ccccc21)NCc1ccco1	/	/	.	/	.	/
Cc1ccc(CNC(=O)C2CNc3cc(C)ccc3O2)cc1 (configuration not stated)	.	.	.	.	.	.
Cc1onc(-c2ccccc2Cl)c1C(=O)Nc1nnc(C(C)C)s1	.	59	/	.	/	.
O=C1c2ccccc2C(Nc2ccc(F)c(Cl)c2)N1Cc1ccco1 (configuration not stated)	.	.	.	.	.	66
CC1CN(S(=O)(=O)c2ccc(Cl)c(S(=O)(=O)N3CC(C)OC(C)C3)c2)CC(C)O1 (configuration not stated)	.	.	/	.	/	.
COCCN(CCOC)C(=O)c1c[nH]c2ccc(S(=O)(=O)N(C)c3ccc(F)cc3)cc2c1=O	.	.	.	.	.	.
Cc1ccc(F)cc1NC(=O)c1c(-c2ccccc2)noc1C	.	.	.	.	.	53
CC(/C=N\NC(=O)Cn1c(C)nc2ccccc21)=C\c1ccccc1	.	.	.	.	.	.
O=C(COC(=O)c1cc[n+]([O-])cc1)NCC12CC3CC(CC(C3)C1)C2	.	.	.	.	.	.
COc1cc(OC)cc(C(=O)NN2CCCCC2)c1	.	.	.	.	.	.
COc1ccc(-c2nc3c(c(=O)n(C)c(=O)n3C)n2CC2CC(c3ccccc3)=NO2)cc1OC (configuration not stated)	/	/	.	/	.	/
N#C/C(=C\c1cc(Cl)cc(Cl)c1O)C(=O)NC1CCCCC1	.	.	.	.	.	.
O=C(O)c1ccc(-n2nnnc2Oc2cccc3cccnc23)cc1	.	.	.	.	.	.
CCOc1ccc(OCCCC(=O)O)cc1	.	.	.	.	.	.
Cc1cc(C)cc(N2CC34C=CC(O3)C(C(=O)OCC(=O)NCc3ccco3)C4C2=O)c1 (configuration not stated)	.	.	.	.	.	.
O=C(CSc1nnc(SCc2cccc3ccccc23)s1)c1ccc2c(c1)OCO2	.	63	.	.	.	52
CC(=O)Nc1ccc(OCC(O)Cn2nc(C)nc2C)cc1 (configuration not stated)	.	.	.	.	.	.
Cc1cccc(N2CCN(C(=O)C3CCCCC3)CC2)c1C	.	.	/	.	/	.
O=C(CN1CCN(S(=O)(=O)c2ccc(Cl)cc2)CC1)Nc1ccc(F)cc1F	.	.	.	.	.	.
Cc1c(NS(=O)(=O)c2cccs2)c(=O)n(-c2ccccc2)n1C	.	.	.	.	.	55
Nc1ccccc1-c1nnc(SCc2ccccc2F)[nH]c1=O	.	.	.	.	.	.
SMILES	CYP2C9 act	CYP2C9 inh	sEH activator	CYP2C19 activ	sEH inh	CYP2C19 inhib
COc1ccc(S(=O)(=O)N2CCCC2C(=O)Nc2nc3c(s2)CCCC3)cc1 (configuration not stated)	.	80	.	.	.	.
COC(=O)C1=NN(c2ccccc2)C2(S1)SC(C(C)=O)=C(C)N2c1ccccc1 (configuration not stated)	.	58	.	.	.	.
CC(C)CC(=O)NCc1ccc(F)cc1	.	.	.	.	.	.
CCCC(C)C(=O)N(Cc1ccccc1)c1ccccn1 (configuration not stated)	.	51	.	.	.	67
Cc1ccccc1OCC(=O)Nc1ccc2c(c1)COC2=O	.	.	.	.	.	.
Cc1ccccc1-c1nc(CN2CCCC(C(=O)NCc3cccnc3)C2)c(C)o1 (configuration not stated)	.	.	.	.	.	.
CC(C)Cn1c(N)c(C(=O)COC(=O)CC23CC4CC(CC(C4)C2)C3)c(=O)n(C)c1=O	.	85	.	.	.	63
O=C(CS(=O)CC(=O)Nc1cccc2c1CCCC2)Nc1ccc(F)cc1 (configuration not stated)	.	.	.	.	.	.
Nc1nnnn1N=C1CCCCC1	.	.	.	.	.	.
NC(=O)c1ccsc1NC(=O)COC(=O)C1CCCN1C(=O)c1cccs1 (configuration not stated)	.	72	/	.	/	72
Cc1ccc(S(=O)(=O)N2CCN(C(=O)c3cc4c(C)nn(-c5ccccc5C)c4s3)CC2)cc1	.	63.1	.	.	.	.
O=C1CC(c2cc3c(cc2Br)OCO3)C2=C(CCCC2=O)N1 (configuration not stated)	.	.	.	.	.	.
CC1CCCC(C)N1C(=O)Nc1cccc(Cl)c1 (configuration not stated)	.	.	.	.	.	.
O=C(c1cccs1)N1CCc2c([nH]c3ccccc23)C1c1ccc(Cl)cc1 (configuration not stated)	.	51.4	.	.	.	.
O=C(Nc1nc2cc(Cl)ccc2s1)C1CCCN(S(=O)(=O)c2cccc3cccnc23)C1 (configuration not stated)	2.1	.	.	.	.	.
COCc1ccc2oc(C(=O)O)cc2c1	.	.	.	.	.	.
FC(F)(F)c1cccc(CN2CCCCCC2)c1	.	.	/	.	/	.
O=C(c1ccc2c(=O)n(-c3ccccc3)c(=O)[nH]c2c1)N1CCCCC1	.	.	.	.	.	.
CSc1ccc(S(=O)(=O)Nc2ccc3c(c2)OCCO3)cc1	.	.	/	.	/	68
O=C(NCCN1CCC(Cc2ccccc2)CC1)C1CCCN(S(=O)(=O)c2cnc[nH]2)C1 (configuration not stated)	.	.	.	.	.	.
O=S(=O)(NC1CCCC1)c1ccc(S(=O)(=O)NC2CCCC2)cc1	.	86	/	.	/	98
CCCOc1ccc(CSc2nnc(CCC)n2N)cc1	.	55	.	.	.	66
O=C(c1ccc(F)cc1)N1CCN(Cc2ccccc2Br)CC1	.	68.9	.	.	.	97.5
Cn1cc(CC(=O)N2CCN(c3ccc(Cl)cc3)CC2)c2ccccc21	2.1	.	.	.	.	71
CCCCc1ccc(-c2nc(-c3ccncc3)no2)cc1	.	67	/	.	/	84
CCCCNC(=O)OCC(CC)NC(=O)OC(C)C (configuration not stated)	.	.	.	.	.	53
C=CCNC(=O)C(=O)c1cccn1-c1ccsc1C(=O)OC	.	.	.	.	.	93
